# Experimental data published in the supplement of paper PMC4466140.
# B1: unnamed (peptide)
# chain: IFLRISINFPLNYPN
# How the values were obtained:
# Assay in all cases: SPOT peptide array binding signal intensity (averaged, normalized) (arbitrary units (background-subtracted, floor 0; scale differs between SH3 domains)); higher = stronger binding of the SH3 domain to the peptide
# [1] = biological target: AgAbp1
# Procedure, shortened: (§1)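 GST-fused SH3 domains from four yeast species were expressed in E. coli BL21(DE3), purified on glutathione Sepharose and incubated at 10 μg/ml overnight at 4°C in TBS-based blocking buffer on cellulose membranes carrying synthetic 15-mer peptides, with cysteines replaced by serines. Bound protein was detected with anti-GST antibody, an HRP anti-mouse secondary and luminol, then imaged and quantified with Genespotter. Binding signal is the normalized, background-subtracted spot intensity averaged over replicates, in arbitrary units that differ between domains.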
# [2] = biological target: AgBbc1
# Procedure, shortened: as §1
# [3] = biological target: AgBem1-D1
# Procedure, shortened: as §1
# [4] = biological target: AgBzz1-D1
# Procedure, shortened: as §1
# [5] = biological target: AgBzz1-D2
# Procedure, shortened: as §1
# [6] = biological target: AgCyk3
# Procedure, shortened: as §1
# [7] = biological target: AgFus1
# Procedure, shortened: as §1
# [8] = biological target: AgHof1
# Procedure, shortened: as §1
# [9] = biological target: AgHse1
# Procedure, shortened: as §1
# [10] = biological target: AgLsb1
# Procedure, shortened: as §1
# [11] = biological target: AgLsb4
# Procedure, shortened: as §1
# [12] = biological target: AgMyo5
# Procedure, shortened: as §1
# [13] = biological target: AgNbp2
# Procedure, shortened: as §1
# [14] = biological target: AgRvs167
# Procedure, shortened: as §1
# [15] = biological target: AgSho1
# Procedure, shortened: as §1
# [16] = biological target: AgSla1-D1-D2
# Procedure, shortened: as §1
# [17] = biological target: AgSla1-D3
# Procedure, shortened: as §1
# [18] = biological target: CaAbp1-D1
# Procedure, shortened: as §1
# [19] = biological target: CaAbp1-D2
# Procedure, shortened: as §1
# [20] = biological target: CaBbc1
# Procedure, shortened: as §1
# [21] = biological target: CaBem1-D1
# Procedure, shortened: as §1
# [22] = biological target: CaBzz1-D1
# Procedure, shortened: as §1
# [23] = biological target: CaBzz1-D2
# Procedure, shortened: as §1
# [24] = biological target: CaCyk3
# Procedure, shortened: as §1
# [25] = biological target: CaFus1
# Procedure, shortened: as §1
# [26] = biological target: CaHof1
# Procedure, shortened: as §1
# [27] = biological target: CaHse1
# Procedure, shortened: as §1
# [28] = biological target: CaLsb1
# Procedure, shortened: as §1
# [29] = biological target: CaLsb4
# Procedure, shortened: as §1
# [30] = biological target: CaMyo5
# Procedure, shortened: as §1
# [31] = biological target: CaNbp2
# Procedure, shortened: as §1
# [32] = biological target: CaRvs167
# Procedure, shortened: as §1
# [33] = biological target: CaRvs167-3
# Procedure, shortened: as §1
# [34] = biological target: CaSho1
# Procedure, shortened: as §1
# [35] = biological target: CaSla1-D1-D2
# Procedure, shortened: as §1
# [36] = biological target: CaSla1-D3
# Procedure, shortened: as §1
# [37] = biological target: ScAbp1
# Procedure, shortened: as §1
# [38] = biological target: ScBbc1
# Procedure, shortened: as §1
# [39] = biological target: ScBem1-D1
# Procedure, shortened: as §1
# [40] = biological target: ScBzz1-D1
# Procedure, shortened: as §1
# [41] = biological target: ScBzz1-D2
# Procedure, shortened: as §1
# [42] = biological target: ScCyk3
# Procedure, shortened: as §1
# [43] = biological target: ScFus1
# Procedure, shortened: as §1
# [44] = biological target: ScHof1
# Procedure, shortened: as §1
# [45] = biological target: ScHse1
# Procedure, shortened: as §1
# [46] = biological target: ScLsb1
# Procedure, shortened: as §1
# [47] = biological target: ScLsb2
# Procedure, shortened: as §1
# [48] = biological target: ScLsb3
# Procedure, shortened: as §1
# [49] = biological target: ScLsb4
# Procedure, shortened: as §1
# [50] = biological target: ScMyo3
# Procedure, shortened: as §1
# [51] = biological target: ScMyo5
# Procedure, shortened: as §1
# [52] = biological target: ScNbp2
# Procedure, shortened: as §1
# [53] = biological target: ScPex13
# Procedure, shortened: as §1
# [54] = biological target: ScRvs167
# Procedure, shortened: as §1
# [55] = biological target: ScSho1
# Procedure, shortened: as §1
# [56] = biological target: ScSla1-D1-D2
# Procedure, shortened: as §1
# [57] = biological target: ScSla1-D3
# Procedure, shortened: as §1
# [58] = biological target: SpAbp1-D1
# Procedure, shortened: as §1
# [59] = biological target: SpBbc1
# Procedure, shortened: as §1
# [60] = biological target: SpBzz1-D1
# Procedure, shortened: as §1
# [61] = biological target: SpBzz1-D2
# Procedure, shortened: as §1
# [62] = biological target: SpCyk3
# Procedure, shortened: as §1
# [63] = biological target: SpHof1
# Procedure, shortened: as §1
# [64] = biological target: SpHof1-2
# Procedure, shortened: as §1
# [65] = biological target: SpHof1-3
# Procedure, shortened: as §1
# [66] = biological target: SpHse1
# Procedure, shortened: as §1
# [67] = biological target: SpLsb1
# Procedure, shortened: as §1
# [68] = biological target: SpLsb4
# Procedure, shortened: as §1
# [69] = biological target: SpMyo1
# Procedure, shortened: as §1
# [70] = biological target: SpNbp2
# Procedure, shortened: as §1
# [71] = biological target: SpPex13
# Procedure, shortened: as §1
# [72] = biological target: SpRvs167
# Procedure, shortened: as §1
# [73] = biological target: SpSla1-D1-D2
# Procedure, shortened: as §1
# [74] = biological target: SpSla1-D3
# Procedure, shortened: as §1
binder,measurement,setting,value
B1,SPOT peptide array binding signal intensity,[1],76
same,SPOT peptide array binding signal intensity,[2],233
same,SPOT peptide array binding signal intensity,[3],952
same,SPOT peptide array binding signal intensity,[4],1120
same,SPOT peptide array binding signal intensity,[5],412
same,SPOT peptide array binding signal intensity,[6],52.5
same,SPOT peptide array binding signal intensity,[7],4330
same,SPOT peptide array binding signal intensity,[8],218
same,SPOT peptide array binding signal intensity,[9],2460
same,SPOT peptide array binding signal intensity,[10],68.8
same,SPOT peptide array binding signal intensity,[11],2440
same,SPOT peptide array binding signal intensity,[12],29.5
same,SPOT peptide array binding signal intensity,[13],1630
same,SPOT peptide array binding signal intensity,[14],162
same,SPOT peptide array binding signal intensity,[15],2150
same,SPOT peptide array binding signal intensity,[16],74.2
same,SPOT peptide array binding signal intensity,[17],73.9
same,SPOT peptide array binding signal intensity,[18],448
same,SPOT peptide array binding signal intensity,[19],305
same,SPOT peptide array binding signal intensity,[20],487
same,SPOT peptide array binding signal intensity,[21],666
same,SPOT peptide array binding signal intensity,[22],1170
same,SPOT peptide array binding signal intensity,[23],821
same,SPOT peptide array binding signal intensity,[24],107
same,SPOT peptide array binding signal intensity,[25],7820
same,SPOT peptide array binding signal intensity,[26],1.25
same,SPOT peptide array binding signal intensity,[27],1570
same,SPOT peptide array binding signal intensity,[28],63.5
same,SPOT peptide array binding signal intensity,[29],477
same,SPOT peptide array binding signal intensity,[30],156
same,SPOT peptide array binding signal intensity,[31],2110
same,SPOT peptide array binding signal intensity,[32],750
same,SPOT peptide array binding signal intensity,[33],1500
same,SPOT peptide array binding signal intensity,[34],2060
same,SPOT peptide array binding signal intensity,[35],602
same,SPOT peptide array binding signal intensity,[36],1050
same,SPOT peptide array binding signal intensity,[37],93.2
same,SPOT peptide array binding signal intensity,[38],59.9
same,SPOT peptide array binding signal intensity,[39],194
same,SPOT peptide array binding signal intensity,[40],558
same,SPOT peptide array binding signal intensity,[41],2990
same,SPOT peptide array binding signal intensity,[42],127
same,SPOT peptide array binding signal intensity,[43],5050
same,SPOT peptide array binding signal intensity,[44],30.8
same,SPOT peptide array binding signal intensity,[45],3840
same,SPOT peptide array binding signal intensity,[46],12.8
same,SPOT peptide array binding signal intensity,[47],64
same,SPOT peptide array binding signal intensity,[48],1490
same,SPOT peptide array binding signal intensity,[49],396
same,SPOT peptide array binding signal intensity,[50],32.5
same,SPOT peptide array binding signal intensity,[51],114
same,SPOT peptide array binding signal intensity,[52],2820
same,SPOT peptide array binding signal intensity,[53],516
same,SPOT peptide array binding signal intensity,[54],223
same,SPOT peptide array binding signal intensity,[55],6350
same,SPOT peptide array binding signal intensity,[56],880
same,SPOT peptide array binding signal intensity,[57],344
same,SPOT peptide array binding signal intensity,[58],211
same,SPOT peptide array binding signal intensity,[59],238
same,SPOT peptide array binding signal intensity,[60],1240
same,SPOT peptide array binding signal intensity,[61],97
same,SPOT peptide array binding signal intensity,[62],35
same,SPOT peptide array binding signal intensity,[63],342
same,SPOT peptide array binding signal intensity,[64],157
same,SPOT peptide array binding signal intensity,[65],1040
same,SPOT peptide array binding signal intensity,[66],2240
same,SPOT peptide array binding signal intensity,[67],33
same,SPOT peptide array binding signal intensity,[68],625
same,SPOT peptide array binding signal intensity,[69],168
same,SPOT peptide array binding signal intensity,[70],1680
same,SPOT peptide array binding signal intensity,[71],1640
same,SPOT peptide array binding signal intensity,[72],239
same,SPOT peptide array binding signal intensity,[73],68
same,SPOT peptide array binding signal intensity,[74],512
